Hits are enriched below; roughly 2.8% of the tested compounds scored in any of these assays.
Mcl1 Noxa PPI: Mcl-1/Noxa binding inhibitors, primary screen, biochemical, TR-FRET, 1536-well; Induced myeloid leukemia cell differentiation protein Mcl-1 (Homo sapiens), Q07820; TR-FRET Mcl-1/Noxa peptide binding, 2 h; inhibition, % at 21.7 µM; 220,000 compounds, 1.5% hits; AID 1022, 2008;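 active means compounds that cut the protein-peptide binding signal by more than 50% relative to plate controls in a single-dose test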;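 further: His-tagged Mcl-1 with rhodamine Noxa BH3 peptide and terbium anti-His antibody; 0% = Mcl-1 plus Noxa peptide wells and 100% = peptide-only wells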
Target sequence (Q07820 whole entry, looked up): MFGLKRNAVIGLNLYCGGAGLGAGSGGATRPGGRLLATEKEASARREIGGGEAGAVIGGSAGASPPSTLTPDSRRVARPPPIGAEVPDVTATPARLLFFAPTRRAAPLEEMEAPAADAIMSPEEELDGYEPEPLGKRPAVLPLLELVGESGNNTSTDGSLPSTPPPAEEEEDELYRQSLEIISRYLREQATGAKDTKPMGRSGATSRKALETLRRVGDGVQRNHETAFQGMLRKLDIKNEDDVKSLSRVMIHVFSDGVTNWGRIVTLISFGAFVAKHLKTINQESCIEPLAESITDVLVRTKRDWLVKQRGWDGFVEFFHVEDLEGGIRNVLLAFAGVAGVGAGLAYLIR
L929 necroptosis: inhibitors of zVAD-triggered necroptosis, primary screen, L929 cells | L929 zVAD necroptosis rescue, ATP luminescence, 24 h; with zVAD 60 µM | viability rescue, % at 10 µM | 220,000 compounds, 0.38% hits | AID 1377, 2008;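 active means activation, scaled between plate controls, above about 75%, limit read from the data; inactive means activation under that limit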;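 further: 0% = zVAD with DMSO and 100% = DMSO alone without zVAD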
Bim-Mcl-1: inhibitors of Bim peptide binding to Mcl-1, primary screen, biochemical, bead-based flow cytometry, multiplex | Induced myeloid leukemia cell differentiation protein Mcl-1 (Homo sapiens), Q07820 | Bim peptide-Mcl-1 binding | inhibition, % at 10 µM | 190,000 compounds, 0.1% hits; in the data active means inhibition above about 40%;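 further: 0% = no compound tracer wells and 100% = peptide blocker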
Mcl1-Bid inh: Mcl-1/Bid binding inhibitors, primary screen, biochemical, TR-FRET, 1536-well; Induced myeloid leukemia cell differentiation protein Mcl-1 (Homo sapiens), Q07820; TR-FRET Mcl-1/Bid-Dy647 peptide binding; inhibition, % at 21.7 µM; 220,000 compounds, 0.97% hits; AID 1021, 2008;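 active means compounds that cut the binding signal by more than half at the single screening dose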;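 further: His-tagged Mcl-1 with europium anti-His antibody binding Bid BH3 peptide; 0% = Mcl-1 plus peptide wells and 100% = peptide-only wells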
TNF death inh: inhibitors of TNF-alpha triggered necroptosis, primary screen, cell-based, Jurkat FADD-/-, single concentration. Jurkat FADD-/- TNF necroptosis rescue, ATP luminescence, 24 h; 0 = TNF only, 100 = no-TNF cells. activation (protection from cell death), % at 10 µM. AID 463075, 2010. 220,000 compounds, 0.068% hits;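 active means activation, meaning protection from cell death, of at least 50% relative to plate controls; inactive means activation below 50%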;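 further: necroptosis triggered by 40 ng/mL TNF-alpha added together with compound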
Calpain2 inh: inhibitors of pig calpain II, primary screen, biochemical, fluorogenic peptide substrate, 1536-well; 220,000 compounds, 0.37% hits; inhibition, % at 16 µM; purified calpain II, 30 min;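 active means inhibition above about 50%, limit read from the data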
zVAD death conf: inhibitors of zVAD-triggered necroptosis in L929, confirmation, L929 cells, duplicate runs. L929 zVAD-induced necroptosis rescue, ATP luminescence, 24 h. shares compounds with L929 necroptosis. activation (protection from necroptosis), % at 10 µM. 760 compounds, 16% hits;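 active means mean protection from necroptosis of at least 50% over duplicate tests; inactive means mean protection below 50%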;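 further: 0% = cells with zVAD alone and 100% = vehicle cells without zVAD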
* = called active by the depositor; i = inactive; / = no result given.

SMILES | Mcl1 Noxa PPI | L929 necroptosis | Bim-Mcl-1 | Mcl1-Bid inh | TNF death inh | Calpain2 inh | zVAD death conf
O=S(=O)(CC(CN1CCCC1)N1CCCC1)c1ccc2ccccc2c1 (centres undefined) | 9 | 82* | 18 | -4 | -11 | -23 | 46
CC1CCc2c(C(=O)NCCN3CCOCC3)csc2C1 (centres undefined) | -12 | 0 | 4 | -35 | 0 | -34 | /
COC(=O)C1C(=O)C(C(=O)/C=C/c2ccccc2)C(=O)CC1(C)C (centres undefined) | 15 | 81* | 0 | -33 | 4 | -21 | 1
CCCCc1ccc(C2C(C#N)=C(N)SC(N)=C2C#N)s1 | 23 | 0 | -4 | -48 | -2 | 22 | /
COc1ccc(-c2cc(C(=O)Nc3cc(OC)cc(C(=O)Nc4cccc(C(F)(F)F)c4)c3)[nH]n2)cc1 | 5 | 79* | / | 7 | 2 | -84 | 3
CCC(=O)n1nc(-c2cccnc2)nc1NCc1ccccc1 | 15 | 79* | -3 | -25 | 2 | -2 | 8
O=C(NNS(=O)(=O)c1ccccc1[N+](=O)[O-])c1cccc([N+](=O)[O-])c1 | 15 | 0 | -5 | -51 | 1 | -5 | /
COc1ccc(OCCC(=O)NCC23CC4CC(CC(C4)C2)C3)cc1 | 7 | 94* | 2 | -15 | 1 | 21 | 4
COc1ccc(C(=O)NCC(=O)N/N=C(\C)c2ccco2)cc1OC | 1 | 1 | / | -55 | 1 | -21 | /
CCOc1ccc(NC(=O)Nc2ccc(Br)cn2)cc1 | 10 | 75* | -1 | -53 | 4 | 10 | 2
CCC(C)c1ccc(OCC(=O)Nc2ccc3[nH]c(=O)[nH]c3c2)cc1 (centres undefined) | 2 | 78* | 4 | -14 | 2 | 18 | 40
CC(=O)Nc1c(O)nc(SCC(=O)Nc2nnc(SCc3ccccc3)s2)[nH]c1=O | 19 | 4 | -3 | -12 | 0 | -50 | /
O=C(/C=C/c1cccc(Br)c1)N1CCN(c2cccc(C(F)(F)F)c2)CC1 | 1 | 0 | -26 | -11 | 1 | 13 | /
N#Cc1c(N)n[nH]c1-c1cc2c([nH]1)CCCC2 | 8 | 88* | -6 | -21 | 11 | 11 | 45
CCOC(=O)c1ccc(NC(=O)CSc2ccc(-c3ccncc3)nn2)cc1 | -6 | 1 | 1 | -34 | 2 | 0 | /
c1ccc(Nc2nc(N3CCCCC3)nc(N3CCNCC3)n2)cc1 | 2 | 77* | 0 | -27 | -2 | -10 | 2
Cc1ccc(Nc2nc(OC(C(F)(F)F)C(F)(F)F)nc(N3CCOCC3)n2)cc1 | -9 | 88* | -5 | 1 | 3 | -9 | 2
C=CCOc1ccc(/C=N/Nc2ccccn2)cc1OC | 17 | 85* | 1 | -23 | 8 | 15 | 1
CC(CS(=O)(=O)c1ccc2ccccc2c1)N1CCN(C2CCCCC2)CC1 (centres undefined) | / | 0 | / | / | 0 | / | /
CCn1ccnc1CN(C)Cc1nc(-c2ccc(C(=O)OC)cc2)no1 | -12 | -1 | / | -12 | 0 | 28 | /
Nc1ncnc2oc(-c3ccco3)c(-c3ccco3)c12 | 82* | 79* | 0 | 0 | -9 | i | 36
O=C(COC(=O)CCN=C1NS(=O)(=O)c2ccccc21)NC1CCCCCCC1 | -13 | 0 | / | -24 | 3 | -11 | /
O=C(C[n+]1cn(C(F)F)c2ccccc21)c1ccc(OC(F)F)cc1 | 7 | 5 | 0 | 5 | -1 | 19 | /
Clc1ccc(COn2ccnc2)cc1Cl | 26 | 88* | 1 | -15 | 88* | 17 | 92*
Cc1cc(N2CCN(c3ccccn3)CC2)n2cc(-c3ccccc3)nc2n1 | 5 | 1 | 0 | -13 | -4 | -102 | /
SMILES | Mcl1 Noxa PPI | L929 necroptosis | Bim-Mcl-1 | Mcl1-Bid inh | TNF death inh | Calpain2 inh | zVAD death conf
CCOc1ccc(/C=N/Nc2ccccn2)cc1OC | 13 | 80* | -4 | 1 | 23 | 24 | 4
CCOC(=O)C1(CCCc2ccccc2)CCN(C(=O)c2cnn(CC)c2)CC1 | -2 | -1 | -2 | 5 | 1 | -23 | /
COc1ccc(S(=O)(=O)CC2(O)CCN(C(=O)CC(C)C)CC2)cc1 | 0 | 0 | 0 | -5 | 1 | -11 | /
CCNc1nc(NCC)nc(Oc2ccc(N)cc2)n1 | 20 | 78* | 0 | -24 | 0 | -9 | 30
Cc1sc(NC(=O)c2cc(-c3ccccc3)nc3ccccc23)c(C(N)=O)c1C | 9 | 0 | -9 | -8 | -2 | -62 | /
Clc1ccc(/C=N/Nc2ncnc3nc[nH]c23)cc1 | 25 | 78* | / | 11 | -10 | 24 | 43
CC1CN(S(=O)(=O)c2ccc(C(=O)Nc3nccs3)cc2)CC(C)O1 (centres undefined) | 3 | 84* | / | -38 | 23 | -5 | 5
O=C(O)/C=C/S(=O)(=O)c1ccc2ccccc2c1 | -6 | 1 | / | -5 | 0 | 3 | /
O=C(O)CCCCCN1C(=O)C(O)=C(C(=O)/C=C/c2ccccc2)C1c1ccccc1[N+](=O)[O-] (centres undefined) | 30 | 1 | 11 | -23 | 1 | -21 | /
C=CCn1c(C)cc(C(=O)CSc2n[nH]c(N)n2)c1C | 6 | 0 | -2 | -4 | -1 | -21 | /
Cn1c(=O)n(C)c2cc(NC(=O)CCl)ccc21 | 7 | 83* | -1 | -8 | 4 | 6 | 25
Cc1ccc(C2=NOC(=O)/C2=C\c2ccc(C)o2)cc1 | 9 | 0 | / | -46 | -16 | 9 | /
COc1ccc(OC(=O)c2cnn(-c3ccccc3)c2C)cc1 | 24 | 0 | 1 | 9 | 0 | 37 | /
CCCNC(=O)c1ccc2c(c1)ncn2-c1cc(C)cc(C)c1 | 16 | 76* | 3 | -3 | 5 | 30 | 2
S=c1[nH]ncn1NCc1ccc(Cl)cc1Cl | 8 | 87* | 0 | -23 | 1 | -11 | 33
COc1cc(/C=N/Nc2ncnc3sc4c(c23)CCC4)ccc1O | 36 | 82* | 0 | -4 | 10 | -16 | 38
Cc1nnsc1SCCNC(=O)Nc1ccc(Cl)cc1 | 5 | 79* | 0 | -24 | 3 | -3 | 5
CCOc1ccc(NC(=S)N2CCN(CCN3C(=O)c4cccc5cccc(c45)C3=O)CC2)cc1 | 27 | 1 | -1 | 26 | -1 | -8 | /
COc1ccc(/C=N/Nc2ccccn2)c(OC)c1OC | 11 | 83* | 0 | -52 | 27 | 1 | 12
Cc1ccc([N+](=O)[O-])cc1NC(=O)Cc1ccc(F)cc1 | -1 | 2 | -3 | 18 | 1 | -26 | /

Screening results: PubChem BioAssay, several laboratories
